Results reported in PubChem BioAssay AID1159580 (chemical genetic matrix, 2015).
The campaign covered roughly 5,500 compounds. About 2,000 (36%) were called active. About 18% were inconclusive and are not listed. Some of the results follow. Values without a mark were called inactive. Rule as the data show it: active = normalized growth mostly below about 0.91 (no sharp cut-off); inconclusive = no clear call, values can overlap the other calls; inactive = mostly above about 0.92.

Assay: chemical genetic growth profiling, strain panel (AID 1159580);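 also: tested at 20 µM; growth read once vehicle control cultures reached saturation at 30 °C; 1 = growth at the plate median or of vehicle wells; lower values mean less growth of the strain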
Settings: S. cerevisiae deletion strains, growth OD

Compound `CNCCC(Oc1ccccc1C)c1ccccc1` (configuration not stated) has a normalized growth (locus YAL040C, strain CLN3, hits give low values) of 0.978, a normalized growth (locus YCL061C, strain MRC1 (second series), hits give low values) of 0.995 and a normalized growth (locus YDR150W, strain NUM1, hits give low values) of 0.994. For the same compound, the normalized growth (locus YDR363W, strain ESC2, hits give low values) was 0.968, the normalized growth (locus YER002W, strain NOP16, hits give low values) was 0.995 and the normalized growth (locus YMR263W, strain SAP30, hits give low values) was 0.982. The normalized growth (locus YMR307W, strain GAS1, hits give low values) was 0.971, the normalized growth (locus YNL128W, strain TEP1, hits give low values) was 1.05 and the normalized growth (locus YNL153C, strain GIM3, hits give low values) was 0.984. The normalized growth (locus YNL175C, strain NOP13, hits give low values) was 1.04, the normalized growth (locus YNL197C, strain WHI3, hits give low values) was 1.02 and the normalized growth (locus YNL224C, strain SQS1, hits give low values) was 1.08. The normalized growth (locus YNL322C, strain KRE1, hits give low values) was 0.96, the normalized growth (locus YOR083W, strain WHI5 (second series), hits give low values) was 1 and the normalized growth (locus YPL055C, strain LGE1, hits give low values) was 0.984. For the same compound, the normalized growth (locus YPL241C, strain CIN2, hits give low values) was 1.

In the case of `C/C(=N/NC(N)=S)c1csc(-c2ccccc2)n1`, the normalized growth (locus YAR019C, strain CDC15, hits give low values) is reported as 0.917, the normalized growth (locus YBL105C, strain PKC1, hits give low values) is reported as 0.947 and the normalized growth (locus YBR135W, strain CKS1, hits give low values) is reported as 0.948. It also gave a normalized growth (locus YBR136W, strain MEC1, hits give low values) of 0.941, a normalized growth (locus YBR160W, strain CDC28, hits give low values) of 0.942 and a normalized growth (locus YDL017W, strain CDC7, hits give low values) of 0.962. The normalized growth (locus YDL028C, strain MPS1, hits give low values) was 0.948, the normalized growth (locus YDL101C, strain DUN1, hits give low values) was 0.931 and the normalized growth (locus YDL108W, strain KIN28, hits give low values) was 0.942. For the same compound, the normalized growth (locus YDL132W, strain cdc53, hits give low values) was 0.942, the normalized growth (locus YDL214C, strain PRR2, hits give low values) was 0.834 and the normalized growth (locus YDR052C, strain DBF4, hits give low values) was 0.944. It also gave a normalized growth (locus YDR054C, strain cdc34, hits give low values) of 0.898, a normalized growth (locus YDR226W, strain ADK1, hits give low values) of 0.961 and a normalized growth (locus YDR477W, strain SNF1, hits give low values) of 0.816. It also gave a normalized growth (locus YER123W, strain YCK3, hits give low values) of 0.698, a normalized growth (locus YER133W, strain GLC7, hits give low values) of 0.791 and a normalized growth (locus YFL009W, strain cdc4, hits give low values) of 0.913. The normalized growth (locus YFL029C, strain CAK1, hits give low values) was 0.935, the normalized growth (locus YFR003C, strain YPI1, hits give low values) was 0.948 and the normalized growth (locus YFR019W, strain FAB1, hits give low values) was 0.895. For the same compound, the normalized growth (locus YFR028C, strain CDC14, hits give low values) was 0.936, the normalized growth (locus YGR040W, strain KSS1, hits give low values) was 0.823 and the normalized growth (locus YGR052W, strain FMP48, hits give low values) was 0.96. For the same compound, the normalized growth (locus YGR092W, strain DBF2, hits give low values) was 0.545, the normalized growth (locus YHR030C, strain SLT2, hits give low values) was 1.46 [resistant] (active) and the normalized growth (locus YHR079C, strain IRE1, hits give low values) was 0.663. The normalized growth (locus YHR082C, strain KSP1, hits give low values) was 1.19, the normalized growth (locus YHR205W, strain SCH9, hits give low values) was 0.978 and the normalized growth (locus YIL147C, strain SLN1, hits give low values) was 0.937. The normalized growth (locus YJL095W, strain BCK1, hits give low values) was 0.993, the normalized growth (locus YJL128C, strain PBS2, hits give low values) was 1.02 and the normalized growth (locus YJL157C, strain FAR1, hits give low values) was 0.802. The normalized growth (locus YJR016C, strain ILV3, hits give low values) was 0.935, the normalized growth (locus YJR066W, strain TOR1 (second series), hits give low values) was 0.625 and the normalized growth (locus YJR066W, strain TOR1, hits give low values) was 1.01. For the same compound, the normalized growth (locus YKL048C, strain ELM1, hits give low values) was 0.948, the normalized growth (locus YKL067W, strain YNK1, hits give low values) was 0.864 and the normalized growth (locus YKL101W, strain HSL1, hits give low values) was 0.886. The normalized growth (locus YKL193C, strain SDS22, hits give low values) was 0.932, the normalized growth (locus YKL203C, strain TOR2, hits give low values) was 0.852 and the normalized growth (locus YLR113W, strain HOG1, hits give low values) was 0.964. For the same compound, the normalized growth (locus YLR133W, strain CKI1, hits give low values) was 0.863, the normalized growth (locus YLR403W, strain SFP1, hits give low values) was 0.717 and the normalized growth (locus YML070W, strain DAK1, hits give low values) was 0.884. The normalized growth (locus YMR001C, strain CDC5, hits give low values) was 0.935, the normalized growth (locus YMR205C, strain PFK2 (second series), hits give low values) was 0.883 and the normalized growth (locus YMR277W, strain FCP1, hits give low values) was 0.914. It also gave a normalized growth (locus YNL006W, strain LST8, hits give low values) of 0.949, a normalized growth (locus YNL020C, strain ARK1, hits give low values) of 0.846 and a normalized growth (locus YNL161W, strain CBK1, hits give low values) of 0.925. For the same compound, the normalized growth (locus YNL183C, strain NPR1, hits give low values) was 0.883, the normalized growth (locus YNL207W, strain RIO2, hits give low values) was 0.931 and the normalized growth (locus YNL222W, strain SSU72, hits give low values) was 0.925. The normalized growth (locus YNL307C, strain MCK1 (second series), hits give low values) was 0.754, the normalized growth (locus YOL078W, strain AVO1, hits give low values) was 0.92 and the normalized growth (locus YOL136C, strain PFK27, hits give low values) was 0.837. For the same compound, the normalized growth (locus YOR061W, strain CKA2, hits give low values) was 0.829, the normalized growth (locus YOR119C, strain RIO1, hits give low values) was 0.823 and the normalized growth (locus YOR231W, strain MKK1, hits give low values) was 0.739. For the same compound, the normalized growth (locus YOR329C, strain SCD5, hits give low values) was 0.943, the normalized growth (locus YPL031C, strain PHO85, hits give low values) was 0.776 and the normalized growth (locus YPL153C, strain RAD53, hits give low values) was 0.789. It also gave a normalized growth (locus YPL204W, strain HRR25, hits give low values) of 0.774, a normalized growth (locus YPL209C, strain IPL1, hits give low values) of 0.945 and a normalized growth (locus YPL256C, strain CLN2, hits give low values) of 1.05. The normalized growth (locus YPR025C, strain CCL1, hits give low values) was 0.95, the normalized growth (locus YPR106W, strain ISR1, hits give low values) was 0.945 and the normalized growth (locus YPR111W, strain DBF20, hits give low values) was 0.968. The normalized growth (strain NNK1, hits give low values) was 0.969 and the normalized growth (strain TSCII, hits give low values) was 0.914.
